SMILES strings stand for the structures. Results filed as inconclusive are left out. Entries that show only a call come without a potency. The source made the active and inactive calls. The call rests on the fitted dose curve; in most records, active means well fitted cell-killing curve with a large enough effect; inconclusive means small, poorly fitted or top-dose-only effect; inactive means no such curve, though single readings can be large or run the other way. Where a SMILES comes first, the peptide text is derived from it.
Potency means the concentration at half of the fitted maximal effect.

The assay in a line: qHTS of pediatric cancer cell lines to identify multiple opportunities for drug repurposing: Primary screen for NB1643 cells (AID 1347099). Further: nearly all actives have a fitted effect of over 50% in size. The settings on record: NB1643 neuroblastoma viability, CellTiter-Glo luminescence, 48 h; series mostly up to 46 µM. The text has this: Drug repurposing or repositioning has been offered as a strategy for drug development in oncology programs. This approach has special potential for childhood cancers and other rare or orphan diseases, where the expected return on new drug development has been a disincentive to pharmaceuticals. […] In this project we exploit the poly-pharmacology of drugs to discover new indications via phenotypic screening of a panel of 19 well-characterized cell lines derived from solid tumors seen in children and adolescents. The goal is to identify approved drugs with previously unrecognized anticancer properties that has the potential to reveal new mechanisms and biological processes involved in carcinogenesis or drug resistance. We employed a titration-based paradigm (quantitative high-throughput screening or qHTS), where all compounds were tested at multiple concentrations for their effect on cell viability. Concentration-response curves (CRCs) were derived directly from the primary screen, and both potency and efficacy values were used to identify compounds with robust bioactivity profiles. We screened the NIH Chemical Genomics Center (NCGC) Pharmaceutical Collection (NPC) and Mechanism Interrogation Plate (MIPE) small molecule collections of approved and investigational compounds against these cell lines; and measured metabolically active cells after 48 hours of compound treatment as a proxy for cell viability. […] Assay Submitter: Nathalia J. Martinez, National Center for Advancing Translational Sciences, National Institutes of Health, Rockville, MD, USA; email: natalia.martinez@nih.gov Shen, M et al. Quantitative high-throughput phenotypic screening of pediatric cancer cell lines identifies multiple opportunities for drug repurposing. Oncotarget 2017 Dec 19;9(4):4758-4772. PMID 29435139.
The cells were obtained from University of North Carolina (UNC), Pediatric Preclinical Testing Program (PPT), and Coriell Institute (CI). qHTS cell viability assay: Cells were assayed in growth media at a density of 500-1,000 cells/well. Five microliters of cells were dispensed into 1,536-well, white, solid-bottom, TC-treated plates (Greiner Bio One) using a multidrop dispenser and incubated at 37 degrees C, 5% CO2, under a humidified atmosphere for 5 hours. Twenty-three nanoliters of compounds and controls (neutral control DMSO or positive control bortezomib at final concentration of 2.3 µM) were subsequently transferred by Kalypsys pintool. For primary screens, the MIPE collection was tested at 11-point dilutions (final concentrations range from 0.78 nM to 46 µM) and the NPC collection at 8-point dilutions (final concentrations range from 0.59 nM to 46 µM). Compounds tested in follow-up screens were assayed at 11-point dilutions. Cells were incubated for 48 hours, followed by addition of 3 µL of CellTiter-Glo (Promega). After a 15 min incubation at room temperature, samples were analyzed for luminescence intensity using a ViewLux High-throughput CCD imager equipped with clear filters.
Background: qHTS replaces the single test concentration by a dilution series.
With `Cc1ccc(C(=O)Oc2ccc(C(O)CNC(C)(C)C)cc2OC(=O)c2ccc(C)cc2)cc1` (stereo not given), the Potency is 0.001 µM (active).
As for `OCCOCCN1CCN(C(c2ccccc2)c2ccc(Cl)cc2)CC1` (stereo not given), the Potency result is “inactive”.
With `COc1ccc2c(c1)CCCC2=O` the entry was “inactive”; with `CC(C)(C)C(=O)OCOC(=O)C1N2C(=O)CC2S(=O)(=O)C1(C)C` (stereo not given), “inactive”; with `CCOC(=O)C(=O)CCCCCCl`, “inactive”.
With `CCCCOCCOC(=O)c1cccnc1` the entry was “inactive”; with `NC(=O)COCCN1CCN(C(c2ccccc2)c2ccc(Cl)cc2)CC1` (stereo not given), “inactive”.
The value for `OCc1cccnc1` was “inactive”; that for `COc1ccc(CCC(C)=O)cc1` was “inactive”; that for `O=C(Oc1ccccc1)c1ccccc1O` was “inactive”.
On to `COc1ccccc1N1CCN(CC(O)COc2cc(OC)c(OC)c(OC)c2)CC1` (stereo not given), for which the Potency result is “inactive”.
Regarding `CCCCNc1ccc(C(=O)OCCN(CC)CC)cc1`, the Potency entry is “inactive”.
As to `Cc1ncc(CO)c(CO)c1O`, the Potency entry was “inactive”.
With `O=C(c1ccco1)N1CCNCC1` the entry was “inactive”.
Regarding `CCOC(=O)N1CCC(Nc2ccc(Cl)cc2N)CC1`, the Potency is 8.41 µM (active).
For `COCCc1ccccn1`, the Potency result is “inactive”.
Regarding `CC(=O)N[C@@H](CO)C(=O)N[C@@H](CC(=O)O)C(=O)N[C@@H](CCCCN)C(=O)N1CCC[C@H]1C(=O)O` (Ac-SDKP-OH), the Potency entry was “inactive”.
Regarding `CC(C)=CCC/C(C)=C/CC/C(C)=C/CCC(=O)OC/C=C(\C)CCC=C(C)C`, the Potency entry was “inactive”.
With `O=C1CC(c2ccc(Cl)cc2)CC(=O)N1`, the Potency entry was “inactive”.
The value for `CN=C(N)NC(=O)Nc1c(C)cccc1C` was “inactive”; that for `O=C(CCCl)NCc1ccccc1` was “inactive”.
With `CN1C(=O)c2ccccc2C1=O` the entry was “inactive”; with `CCN1CCN(C(=O)N[C@@H](C(=O)N[C@@H]2C(=O)N3[C@@H]2SC(C)(C)[C@H]3C(=O)O)c2ccccc2)C(=O)C1=O`, “inactive”; with `O=C(O)Cn1c(=O)n(Cc2ccc(Br)cc2F)c(=O)c2ccc(Cl)cc21`, “inactive”.
`CCOC(=O)NNc1nncc2ccccc12`: the Potency entry was “inactive”.
The value for `O=C1c2ccccc2CCc2ccccc21` was “inactive”; that for `CCCCCC(=O)O[C@]1(C(C)=O)CC[C@H]2[C@@H]3CCC4=CC(=O)CC[C@]4(C)[C@H]3CC[C@@]21C` was 18.8 µM (active).
Take `CCC1(c2cnc[nH]2)Cc2ccccc2C1`: the Potency result was “inactive”.
For `CC(C)C[C@@H]1[C@H](c2ccccc2)OC(=O)N1CCCN1CCCCCC1`, the Potency entry is “inactive”.
Regarding `Oc1cccc2[nH]ccc12`, the Potency entry is “inactive”.
With `C[C@@H]1C[C@H]2[C@@H]3CCC4=CC(=O)C=C[C@]4(C)[C@@]3(F)[C@@H](O)C[C@]2(C)[C@@]1(O)C(=O)COC(=O)c1ccncc1` the entry was “inactive”; with `O=C(OCC(COC(=O)c1cccnc1)(COC(=O)c1cccnc1)COC(=O)c1cccnc1)c1cccnc1`, “inactive”; with `CCOC(=O)NNc1ccc(N(CC)CC(C)O)nn1` (stereo not given), “inactive”.
Take `CO/N=C(/C(=O)N[C@@H]1C(=O)N2C(C(=O)[O-])=C(C[n+]3ccn4ncccc43)CS[C@H]12)c1nsc(N)n1`: the Potency entry is “inactive”.
`N#CC1(c2ccc(F)cc2)CCC(=O)CC1`: the Potency result is “inactive”.
With `C/C(=N/NC(=O)c1ccncc1)C(=O)O` the entry was “inactive”; with `O=C(Oc1ccccc1)c1cccc(C(=O)Oc2ccccc2)c1`, “inactive”; with `CC(=O)c1ccc(O)c(C(N)=O)c1`, “inactive”.
For the compound `Nc1nnnn1-c1ccccc1`, the Potency entry is “inactive”.
As for `CN(C)[C@@H]1C(=O)C(C(N)=O)=C(O)[C@@]2(O)C(=O)C3=C(O)c4c(O)cccc4C[C@H]3C[C@@H]12`, the Potency result is “inactive”.

Values taken from PubChem BioAssay (NCATS).
